# Laboratory results from the supplement of paper PMC10849652.
# The full data set covers some 7,900 targets. This sample favours those with a hit. About 0.6% of all pairs of compound and target were hits. Values without a mark were called inactive.
# Assays:
# Experiment in all cases: log2 fold change, soluble protein after heating vs DMSO (PISA); higher = thermal stabilisation; K562 cells, 10 uM, 30 min; active = over 0.2 and 3.5 SD of the protein, either way, in both replicates (recomputed)
# [1] = compound: CS(=O)(=O)c1ccc(-c2cnc(N)c(C(=O)Nc3ccccc3)n2)cc1
# Outline: (§1)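 Aliquots of K562 cells (2×10^6 cells/mL) treated with 10 μM compound for 30 min were heated for 3 min over 48°C-58°C. After pooling and extraction in PBS with 0.5% NP-40 at 4°C, soluble protein from a 21,000xg, 90 min spin was quantified by TMTpro 16plex LC-MS/MS with channel sums equalised. Thermal stability is expressed against control samples, from duplicates, as a log2 fold change.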
# [2] = compound: C[C@@H]1COCCN1C2=NC(=NC(=C2)C3(CC3)S(=O)(=O)C)C4=C5C=CNC5=CC=C4
# Outline: as §1
# [3] = compound: C[C@H](C1=CC=C(C=C1)C(=O)NC2=C3C=CNC3=NC=C2)N
# Outline: as §1
# [4] = compound: C[C@H](Nc1ncnc2nc[nH]c12)c1cc2cccc(Cl)c2c(=O)n1-c1ccccc1 [duvelisib]
# Outline: as §1
# [5] = compound: Cc1cc(Nc2cc(CN3CCOCC3)c3nc(C)c(Cc4ccc(Cl)cc4F)n3n2)n[nH]1 [gandotinib]
# Outline: as §1
# [6] = compound: Cc1cc(Nc2cc(N3CCN(C)CC3)nc(Sc3ccc(NC(=O)C4CC4)cc3)n2)n[nH]1 [tozasertib]
# Outline: as §1
# [7] = compound: Cc1cc(SCc2sc(-c3ccc(C(F)(F)F)cc3)nc2C)ccc1OCC(=O)O
# Outline: as §1
# [8] = compound: Cc1ccc(C(=O)N(CCCN)[C@@H](c2nc3cc(Cl)ccc3c(=O)n2Cc2ccccc2)C(C)C)cc1 [ispinesib]
# Outline: as §1
# [9] = compound: Cc1ccc(NC(=O)c2ccc(CN3CC[C@H](N(C)C)C3)c(C(F)(F)F)c2)cc1Nc1nccc(-c2cncnc2)n1 [bafetinib]
# Outline: as §1
# [10] = compound: Cc1cccc(CC(=O)N2CCc3c2ccc(-c2cn(C)c4ncnc(N)c24)c3F)n1
# Outline: as §1
# [11] = compound: Cc1cn(-c2cc(NC(=O)c3ccc(C)c(Nc4nccc(-c5cccnc5)n4)c3)cc(C(F)(F)F)c2)cn1 [nilotinib]
# Outline: as §1
# [12] = compound: Cc1nc(Nc2n[nH]c3c2CN(C(=O)N[C@H](CN(C)C)c2ccccc2)C3(C)C)c2sccc2n1
# Outline: as §1
# [13] = compound: Cc1nc(Nc2ncc(C(=O)Nc3c(C)cccc3Cl)s2)cc(N2CCN(CCO)CC2)n1 [dasatinib]
# Outline: as §1
# [14] = compound: Cc1ncc(-c2ccnc(Nc3ccc(S(C)(=O)=O)cc3)n2)n1C(C)C
# Outline: as §1
# [15] = compound: Cn1cc(-c2ccc3c(c2)CCN3C(=O)Cc2cccc(C(F)(F)F)c2)c2c(N)ncnc21
# Outline: as §1
# [16] = compound: Cn1cc(-c2ccc3nnc(C(F)(F)c4ccc5ncccc5c4)n3n2)cn1
# Outline: as §1
# [17] = compound: Cn1cncc1[C@@](N)(c1ccc(Cl)cc1)c1ccc2c(c1)c(-c1cccc(Cl)c1)cc(=O)n2C [tipifarnib]
# Outline: as §1
# [18] = compound: FC(F)(F)c1ccc(/C=C/c2nc(COc3ccc(CCCCn4ccnn4)cc3)co2)cc1 [mubritinib]
# Outline: as §1
# [19] = compound: C[C@@H](Oc1cc(-c2cnn(C3CCNCC3)c2)cnc1N)c1c(Cl)ccc(F)c1Cl [crizotinib]
# Outline: as §1
# [20] = compound: Cc1ccc(-n2nc(C(C)(C)C)cc2NC(=O)Nc2ccc(OCCN3CCOCC3)c3ccccc23)cc1 [doramapimod]
# Outline: as §1
# Chain of UniProt Q9BY78 (Q9BY78 whole entry, looked up): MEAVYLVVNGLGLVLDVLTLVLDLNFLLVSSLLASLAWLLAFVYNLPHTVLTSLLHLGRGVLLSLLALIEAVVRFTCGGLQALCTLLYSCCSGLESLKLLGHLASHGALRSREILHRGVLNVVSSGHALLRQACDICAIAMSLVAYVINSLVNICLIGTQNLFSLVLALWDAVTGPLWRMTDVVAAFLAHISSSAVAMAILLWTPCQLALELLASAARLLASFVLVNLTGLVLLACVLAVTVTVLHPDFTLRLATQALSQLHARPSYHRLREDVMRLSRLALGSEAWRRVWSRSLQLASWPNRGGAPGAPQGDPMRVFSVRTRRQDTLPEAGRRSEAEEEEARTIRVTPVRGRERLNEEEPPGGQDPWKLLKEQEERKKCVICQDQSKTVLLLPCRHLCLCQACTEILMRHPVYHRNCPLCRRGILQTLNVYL
# Chain of UniProt Q96LZ7 (Q96LZ7 whole entry, looked up): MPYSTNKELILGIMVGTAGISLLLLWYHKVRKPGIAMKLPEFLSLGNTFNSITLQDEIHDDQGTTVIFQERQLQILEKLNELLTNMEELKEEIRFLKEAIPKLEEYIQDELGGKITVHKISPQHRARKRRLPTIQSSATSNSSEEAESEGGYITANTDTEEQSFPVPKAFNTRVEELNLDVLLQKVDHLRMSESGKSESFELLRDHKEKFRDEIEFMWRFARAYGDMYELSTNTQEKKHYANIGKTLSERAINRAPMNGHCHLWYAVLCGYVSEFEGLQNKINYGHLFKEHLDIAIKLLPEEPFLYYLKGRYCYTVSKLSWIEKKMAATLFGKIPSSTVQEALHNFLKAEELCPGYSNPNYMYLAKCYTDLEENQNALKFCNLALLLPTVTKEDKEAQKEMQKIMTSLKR
# Chain of UniProt P60602 (P60602 whole entry, looked up): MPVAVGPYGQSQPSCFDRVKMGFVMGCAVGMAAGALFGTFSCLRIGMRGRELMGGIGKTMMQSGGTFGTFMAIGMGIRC
# Chain of UniProt P43003 (P43003 whole entry, looked up): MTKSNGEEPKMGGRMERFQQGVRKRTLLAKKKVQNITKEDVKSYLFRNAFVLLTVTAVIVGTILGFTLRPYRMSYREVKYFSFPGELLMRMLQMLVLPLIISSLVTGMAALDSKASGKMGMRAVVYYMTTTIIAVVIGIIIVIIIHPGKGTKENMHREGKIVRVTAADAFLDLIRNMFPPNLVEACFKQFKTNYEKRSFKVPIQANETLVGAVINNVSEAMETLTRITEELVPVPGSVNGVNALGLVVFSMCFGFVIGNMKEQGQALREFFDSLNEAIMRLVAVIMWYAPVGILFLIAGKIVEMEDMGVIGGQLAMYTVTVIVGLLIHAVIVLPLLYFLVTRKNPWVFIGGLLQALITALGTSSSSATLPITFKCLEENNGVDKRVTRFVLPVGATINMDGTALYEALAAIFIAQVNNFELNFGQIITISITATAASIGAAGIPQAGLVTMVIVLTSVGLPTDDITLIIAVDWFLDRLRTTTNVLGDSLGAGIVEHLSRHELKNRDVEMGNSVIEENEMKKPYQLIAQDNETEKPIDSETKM
# Chain of UniProt O95716 (O95716 whole entry, looked up): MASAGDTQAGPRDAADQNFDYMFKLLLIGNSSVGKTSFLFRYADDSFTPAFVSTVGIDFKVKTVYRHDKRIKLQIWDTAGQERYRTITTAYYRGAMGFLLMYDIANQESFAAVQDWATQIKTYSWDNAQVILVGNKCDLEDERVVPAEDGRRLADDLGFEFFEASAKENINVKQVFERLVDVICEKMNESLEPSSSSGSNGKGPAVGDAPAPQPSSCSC
# Chain of UniProt Q6R327 (Q6R327 whole entry, looked up): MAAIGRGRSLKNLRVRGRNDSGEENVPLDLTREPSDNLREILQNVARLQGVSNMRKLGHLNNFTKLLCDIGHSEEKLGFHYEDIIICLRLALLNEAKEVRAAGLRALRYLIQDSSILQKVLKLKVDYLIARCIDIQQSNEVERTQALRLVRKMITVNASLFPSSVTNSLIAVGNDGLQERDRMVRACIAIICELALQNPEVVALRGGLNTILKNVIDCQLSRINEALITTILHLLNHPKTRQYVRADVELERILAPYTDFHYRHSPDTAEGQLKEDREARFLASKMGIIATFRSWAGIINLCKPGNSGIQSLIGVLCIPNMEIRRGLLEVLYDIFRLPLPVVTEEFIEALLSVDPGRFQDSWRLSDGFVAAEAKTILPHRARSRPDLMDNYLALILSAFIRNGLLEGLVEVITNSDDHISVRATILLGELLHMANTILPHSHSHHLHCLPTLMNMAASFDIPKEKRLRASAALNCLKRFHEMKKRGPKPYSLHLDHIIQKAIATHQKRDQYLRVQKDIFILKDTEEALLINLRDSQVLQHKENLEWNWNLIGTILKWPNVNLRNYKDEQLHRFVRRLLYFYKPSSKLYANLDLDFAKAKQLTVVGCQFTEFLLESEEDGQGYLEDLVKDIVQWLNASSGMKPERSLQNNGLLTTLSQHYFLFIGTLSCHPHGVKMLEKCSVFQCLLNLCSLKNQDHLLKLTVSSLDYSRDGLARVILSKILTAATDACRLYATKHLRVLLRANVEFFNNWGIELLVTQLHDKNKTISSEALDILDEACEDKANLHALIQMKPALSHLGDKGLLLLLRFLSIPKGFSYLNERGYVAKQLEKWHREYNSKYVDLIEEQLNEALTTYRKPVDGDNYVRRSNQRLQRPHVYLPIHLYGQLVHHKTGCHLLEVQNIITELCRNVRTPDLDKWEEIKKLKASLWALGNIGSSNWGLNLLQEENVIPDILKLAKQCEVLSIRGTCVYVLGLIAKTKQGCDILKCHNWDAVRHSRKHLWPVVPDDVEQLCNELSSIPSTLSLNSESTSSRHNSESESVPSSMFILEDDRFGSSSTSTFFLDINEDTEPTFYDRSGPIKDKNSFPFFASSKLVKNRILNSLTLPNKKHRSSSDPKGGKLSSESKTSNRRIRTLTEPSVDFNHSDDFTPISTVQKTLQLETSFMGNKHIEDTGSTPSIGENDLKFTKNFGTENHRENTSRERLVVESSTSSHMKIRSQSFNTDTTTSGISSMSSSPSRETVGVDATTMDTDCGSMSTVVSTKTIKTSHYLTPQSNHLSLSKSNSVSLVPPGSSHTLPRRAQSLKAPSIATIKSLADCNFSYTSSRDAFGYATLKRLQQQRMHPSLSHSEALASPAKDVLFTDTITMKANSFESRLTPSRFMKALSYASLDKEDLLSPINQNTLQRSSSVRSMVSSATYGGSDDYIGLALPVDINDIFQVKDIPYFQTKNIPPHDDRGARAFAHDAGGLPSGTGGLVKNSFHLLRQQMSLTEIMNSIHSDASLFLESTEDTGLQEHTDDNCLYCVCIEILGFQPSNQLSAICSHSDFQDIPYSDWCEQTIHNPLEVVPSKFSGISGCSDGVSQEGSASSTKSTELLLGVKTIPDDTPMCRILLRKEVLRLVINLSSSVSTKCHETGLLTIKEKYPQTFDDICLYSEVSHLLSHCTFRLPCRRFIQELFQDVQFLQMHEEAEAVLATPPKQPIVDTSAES
# Chain of UniProt Q7L099 (Q7L099 whole entry, looked up): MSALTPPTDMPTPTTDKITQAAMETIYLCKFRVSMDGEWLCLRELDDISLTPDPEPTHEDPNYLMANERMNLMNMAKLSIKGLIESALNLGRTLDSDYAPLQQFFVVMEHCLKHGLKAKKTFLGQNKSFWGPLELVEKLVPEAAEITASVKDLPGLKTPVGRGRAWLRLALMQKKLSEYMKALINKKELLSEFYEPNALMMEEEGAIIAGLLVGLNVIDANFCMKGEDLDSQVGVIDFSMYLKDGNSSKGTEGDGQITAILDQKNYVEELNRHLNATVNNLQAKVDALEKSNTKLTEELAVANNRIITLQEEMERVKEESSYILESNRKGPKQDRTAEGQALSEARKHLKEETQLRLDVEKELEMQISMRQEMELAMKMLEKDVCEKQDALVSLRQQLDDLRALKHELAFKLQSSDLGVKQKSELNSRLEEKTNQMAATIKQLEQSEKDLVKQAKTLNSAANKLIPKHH
# Chain of UniProt O15127 (O15127 whole entry, looked up): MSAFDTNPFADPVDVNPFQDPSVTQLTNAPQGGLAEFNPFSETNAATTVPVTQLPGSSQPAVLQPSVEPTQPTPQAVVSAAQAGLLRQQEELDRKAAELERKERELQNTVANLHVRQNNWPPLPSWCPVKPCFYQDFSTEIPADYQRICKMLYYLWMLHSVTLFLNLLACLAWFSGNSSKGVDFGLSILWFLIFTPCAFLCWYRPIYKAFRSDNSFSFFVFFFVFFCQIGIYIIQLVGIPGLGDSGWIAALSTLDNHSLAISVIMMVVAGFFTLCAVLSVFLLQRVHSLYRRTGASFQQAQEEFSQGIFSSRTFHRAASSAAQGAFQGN
# Chain of UniProt Q96NL6 (Q96NL6 whole entry, looked up): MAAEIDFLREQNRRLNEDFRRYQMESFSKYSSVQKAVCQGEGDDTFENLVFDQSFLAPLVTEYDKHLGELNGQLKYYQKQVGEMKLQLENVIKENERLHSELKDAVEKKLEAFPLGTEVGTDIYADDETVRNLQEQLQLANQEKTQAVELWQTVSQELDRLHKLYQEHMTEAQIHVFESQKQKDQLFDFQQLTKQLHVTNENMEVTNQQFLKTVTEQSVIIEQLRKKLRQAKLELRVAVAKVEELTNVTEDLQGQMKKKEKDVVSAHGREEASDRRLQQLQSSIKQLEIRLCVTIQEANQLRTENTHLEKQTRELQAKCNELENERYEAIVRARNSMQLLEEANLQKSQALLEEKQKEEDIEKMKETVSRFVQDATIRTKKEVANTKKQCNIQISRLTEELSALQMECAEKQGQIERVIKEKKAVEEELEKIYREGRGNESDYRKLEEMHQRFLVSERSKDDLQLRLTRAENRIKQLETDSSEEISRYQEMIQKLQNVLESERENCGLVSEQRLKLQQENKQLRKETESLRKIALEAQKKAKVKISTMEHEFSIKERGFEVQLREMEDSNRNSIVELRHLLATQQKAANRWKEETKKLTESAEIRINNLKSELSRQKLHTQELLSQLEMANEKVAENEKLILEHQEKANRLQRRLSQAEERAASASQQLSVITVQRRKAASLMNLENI
Target,log2 fold change [1],log2 fold change [2],log2 fold change [3],log2 fold change [4],log2 fold change [5],log2 fold change [6],log2 fold change [7],log2 fold change [8],log2 fold change [9],log2 fold change [10],log2 fold change [11],log2 fold change [12],log2 fold change [13],log2 fold change [14],log2 fold change [15],log2 fold change [16],log2 fold change [17],log2 fold change [18],log2 fold change [19],log2 fold change [20]
ROMO1 (UniProt P60602),0.023,0.121,0.064,0.117,-0.033,-0.003,-0.059,-0.061,0.056,-0.022,-0.001,0.027,-0.03,-0.039,0.066,0.063,0.062,0.01,–,–
RUFY3 isoform 3 (UniProt Q7L099),0.017,–,-0.085,-0.073,-0.012,0.002,0.617 (active),-0.048,–,-0.018,-0.16,0.045,-0.271,0.052,0.024,0.134,-0.116,0.043,0.007,-0.057
RAB3D (UniProt O95716),–,–,-0.031,-0.106,0.083,0.021,-0.115,0.2,-0.142,-0.052,0.01,0.066,0.221,-0.116,0.075,-0.201,0.065,0.285,–,–
RMDN2 isoform 2 (UniProt Q96LZ7),–,–,–,–,–,–,–,-0.112,–,–,-0.556,0.661,–,-0.115,–,-0.104,–,-0.231,0,0.145
RNF26 (UniProt Q9BY78),–,–,–,–,0.008,–,–,-0.829,0.083,0.111,–,–,–,–,–,-0.011,–,–,–,–
RNF41 (UniProt Q9H4P4),–,–,–,–,–,–,–,–,-0.09,–,–,–,–,–,–,–,–,–,–,–
SCLT1 (UniProt Q96NL6),0.148,–,-0.081,0.038,0.149,-0.144,-0.028,–,0.087,-0.009,-0.099,-0.043,-0.052,0.041,0.191,–,–,0.098,0.003,0.055
SAFB2 (UniProt K7EQU4),–,0.275,–,–,–,–,–,–,-0.053,–,0.155,0.162,–,-0.113,–,–,–,–,-0.244,-0.04
SLC1A3 (UniProt P43003),–,0.167,-0.039,-0.084,-0.042,-0.194,0.201,0.126,-0.051,0.013,0.131,-0.063,-0.203,-0.077,0.133,-0.009,0.054,0.096,–,–
SCAMP2 (UniProt O15127),0.019,-0.213,-0.544 (active),0.009,0.034,0.044,-0.065,-0.073,-0.113,-0.125,0.084,-0.107,-0.027,0.058,0.11,0.062,-0.061,0.046,–,–
RCOR3 isoform 3 (UniProt Q9P2K3),-0.039,–,-0.061,0.105,-0.015,0.091,0.104,-0.065,0.023,0.039,-0.019,0.001,-0.09,-0.022,-0.056,0.006,-0.119,0.09,-0.117,-0.047
RICTOR isoform 3 (UniProt Q6R327),-0.017,-0.146,–,-0.027,-0.015,-0.127,-0.072,–,–,0.141,-0.102,0.176,-0.044,-0.023,–,–,-0.052,–,–,–
